Reference: PubChem BioAssay (EPA / NIEHS)
Results filed as inconclusive are left out. Calls of active or inactive are those of the source. Rule for the calls: active = hit-call score of the fitted dose curve at least 0.9, where 1 is the maximum; inconclusive = response in the unintended direction; inactive = score below 0.9.

What was measured:
[1] = Tanguay_ZF_120hpf_EYE_legacy: (Legacy) Oregon State University Tanguay Lab 120 Hour Post-fertilization zebrafish Assay for Eye Malformation (AID 2283636);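 note: binary presence or absence of eye malformation scored by brightfield in 120 hpf larvae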
Procedure, shortened: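 Dechorionated Tropical 5D zebrafish embryos, one per well from 6 hpf, static exposure to 120 hpf at 28C, 0.64% DMSO. Eye malformation scored present/absent by brightfield; dead embryos not scored.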

[2] = Tanguay_ZF_120hpf_SNOU_legacy: (Legacy) Oregon State University Tanguay Lab 120 Hour Post-fertilization zebrafish Assay for Snout Malformation (AID 2283637)
Procedure, shortened: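 Dechorionated tropical 5D wild-type zebrafish embryos exposed statically from 6 to 120 hpf at 28C, one per well, in 0.64% DMSO. Snout malformation scored as present/absent by brightfield at 120 hpf; dead embryos not scored.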

[3] = Tanguay_ZF_120hpf_JAW_legacy: (Legacy) Oregon State University Tanguay Lab 120 Hour Post-fertilization zebrafish Assay for Jaw Malformation (AID 2283638);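 for AC50: active means more embryos with jaw malformation than DMSO controls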
Procedure, shortened: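 Static waterborne exposure of dechorionated wild-type (Tropical 5D) zebrafish from 6 to 120 hpf at 28C, 0.64% DMSO vehicle; 5uM trimethyltin chloride served as positive control. Jaw morphology recorded as binary at 120 hpf.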

[4] = Tanguay_ZF_120hpf_OTIC_legacy: (Legacy) Oregon State University Tanguay Lab 120 Hour Post-fertilization zebrafish Assay for Otic Vesicle Malformation (AID 2283639)
Procedure, shortened: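 Tropical 5D wild-type zebrafish embryos statically exposed in 0.64% DMSO at 28C until 120 hpf; 5uM trimethyltin chloride as positive control. Otic vesicle malformation scored present/absent by brightfield; dead embryos not scored; gain fitted versus DMSO.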

[5] = Tanguay_ZF_120hpf_PE_legacy: (Legacy) Oregon State University Tanguay Lab 120 Hour Post-fertilization zebrafish Assay for Pericardial Edema (AID 2283640);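 for AC50: potency for increased incidence of pericardial edema versus DMSO baseline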
Procedure, shortened: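 Read-out is the presence or absence of pericardial edema at 120 hpf under brightfield, with gain of signal fitted against DMSO controls. Larvae (5D wild-type) were statically exposed at 28C with 0.64% final DMSO.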

[6] = Tanguay_ZF_120hpf_BRAI_legacy: (Legacy) Oregon State University Tanguay Lab 120 Hour Post-fertilization zebrafish Assay for Brain Malformation (AID 2283641)
Procedure, shortened: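 Brain malformation in Tropical 5D zebrafish was recorded as a binary endpoint after static compound exposure from early development to 120 hpf at 28C. Activity was analysed against DMSO as negative control.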

[7] = Tanguay_ZF_120hpf_SOMI_legacy: (Legacy) Oregon State University Tanguay Lab 120 Hour Post-fertilization zebrafish Assay for Somite Malformation (AID 2283647)
Procedure, shortened: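 5D WT zebrafish; chorion removed 4 hpf; 1 embryo/well from 6 hpf; static exposure to 120 hpf, 28C, 0.64% DMSO final. Endpoint: somite malformation, binary, brightfield. Mortality excluded.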

[8] = Tanguay_ZF_120hpf_PFIN_legacy: (Legacy) Oregon State University Tanguay Lab 120 Hour Post-fertilization zebrafish Assay for Pectoral Fin Malformation (AID 2283648);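 note: each larva judged yes or no for fin defect by brightfield with dead larvae skipped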
Procedure, shortened: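 Dechorionated Tropical 5D wild-type zebrafish embryos, one per well, statically exposed from 6 to 120 hpf at 28C with 0.64% DMSO final. Pectoral fin malformation scored present/absent by brightfield at 120 hpf; not scored in dead embryos.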

[9] = Tanguay_ZF_120hpf_CFIN_legacy: (Legacy) Oregon State University Tanguay Lab 120 Hour Post-fertilization zebrafish Assay for Caudal Fin Malformation (AID 2283649)
Procedure, shortened: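 Embryos were collected from Tropical 5D wild-type adults and dechorionated at 4 hpf. At 6 hpf each was exposed, one per well, at 0.64% DMSO and 28C. At 120 hpf fin morphology was scored; dead embryos were excluded.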

[10] = Tanguay_ZF_120hpf_PIG_legacy: (Legacy) Oregon State University Tanguay Lab 120 Hour Post-fertilization zebrafish Assay for Pigmentation Malformation (AID 2283650)
Procedure, shortened: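 Dechorionated Tropical 5D wild-type embryos, one per well from 6 hpf, statically exposed at 28C in the dark until 120 hpf, 0.64% DMSO final. Pigmentation scored present/absent by brightfield microscopy; dead embryos not scored; fitted versus DMSO.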

[11] = Tanguay_ZF_120hpf_TRUN_legacy: (Legacy) Oregon State University Tanguay Lab 120 Hour Post-fertilization zebrafish Assay for Truncated Body (AID 2283655)
Procedure, shortened: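 5D wild-type larvae; pronase dechorionation; static exposure 6→120 hpf, 28C; DMSO 0.64% final; 5uM trimethyltin chloride positive control. Readout: presence/absence of truncated body, analyzed relative to DMSO.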

[12] = Tanguay_ZF_120hpf_NC_legacy: (Legacy) Oregon State University Tanguay Lab 120 Hour Post-fertilization zebrafish Assay for Notochord and Tail Malformation (AID 2283656)
Procedure, shortened: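 Dechorionated Tropical 5D wild-type zebrafish embryos, one per well from 6 hpf, statically exposed to 120 hpf at 28C in 0.64% DMSO final. Notochord distortion scored present/absent by brightfield; dead embryos excluded.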

[13] = read-out: ABC Transporter (ABCB1), ABCB1 (gene 5243); assay: CLD_ABCB1_6hr: CellzDirect (CLD) Gene Expression Assay for ABC Transporter (ABCB1) at 6 hours (AID 2283659);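 note: hits raise ABCB1 transcript above the DMSO vehicle baseline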
Procedure, shortened: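 Primary human hepatocytes (two donor preparations) dosed daily for two days with chemicals at multiple concentrations, 0.2% DMSO vehicle; harvested 6 h post-dose. ABCB1 mRNA induction quantified by qNPA chemiluminescence; gain-of-signal fitted versus DMSO.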

[14] = read-out: xenobiotic metabolism (CYP1A1), CYP1A1 (gene 1543); assay: CLD_CYP1A1_6hr: CellzDirect (CLD) Gene Expression Assay for xenobiotic metabolism (CYP1A1) at 6 hours (AID 2283661);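 for AC50: potency for transcript induction above DMSO vehicle baseline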
Procedure, shortened: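 Primary human hepatocytes from two donors, compound versus 0.2% DMSO vehicle. CYP1A1 mRNA measured 6 h after dosing by quantitative nuclease protection assay with chemiluminescent read-out; induction fitted relative to DMSO, cytotoxicity flagged by microscopy.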

[15] = Tanguay_ZF_120hpf_SWIM_legacy: (Legacy) Oregon State University Tanguay Lab 120 Hour Post-fertilization zebrafish Assay for Swim Bladder Malformation (AID 2283654);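 note: swim bladder malformation in each larva scored yes or no under brightfield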
Procedure, shortened: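 Dechorionated wild-type Tropical 5D zebrafish embryos, one per well from 6 hpf, were statically exposed at 28C until 120 hpf in 0.64% DMSO. Swim bladder malformation scored as present/absent by brightfield microscopy; not scored in dead larvae.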

[16] = read-out: Broad substrate specificity ATP-binding cassette transporter ABCG2 (Homo sapiens) (UniProt Q9UNQ0); assay: CLD_ABCG2_6hr: CellzDirect (CLD) Gene Expression Assay for ABC Transporter (ABCG2) at 6 hours (AID 2283660)
Procedure, shortened: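 Primary human hepatocytes dosed daily with chemicals at multiple concentrations (0.2% DMSO vehicle), harvested 6 h after dosing. ABCG2 mRNA induction read by quantitative nuclease protection assay (qNPA) chemiluminescence; gain of signal fitted against DMSO baseline.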

[17] = Tanguay_ZF_120hpf_CIRC_legacy: (Legacy) Oregon State University Tanguay Lab 120 Hour Post-fertilization zebrafish Assay for Circulatory Malformation (AID 2283651)
Procedure, shortened: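 Dechorionated wild-type 5D zebrafish embryos, one per well, statically exposed from 6 to 120 hpf at 28C with 0.64% DMSO; circulatory malformation scored present/absent by brightfield microscopy at 120 hpf, dead embryos excluded.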

Measured: AC50

Broad substrate specificity ATP-binding cassette transporter ABCG2 (Homo sapiens), sequence (Q9UNQ0 whole entry, looked up): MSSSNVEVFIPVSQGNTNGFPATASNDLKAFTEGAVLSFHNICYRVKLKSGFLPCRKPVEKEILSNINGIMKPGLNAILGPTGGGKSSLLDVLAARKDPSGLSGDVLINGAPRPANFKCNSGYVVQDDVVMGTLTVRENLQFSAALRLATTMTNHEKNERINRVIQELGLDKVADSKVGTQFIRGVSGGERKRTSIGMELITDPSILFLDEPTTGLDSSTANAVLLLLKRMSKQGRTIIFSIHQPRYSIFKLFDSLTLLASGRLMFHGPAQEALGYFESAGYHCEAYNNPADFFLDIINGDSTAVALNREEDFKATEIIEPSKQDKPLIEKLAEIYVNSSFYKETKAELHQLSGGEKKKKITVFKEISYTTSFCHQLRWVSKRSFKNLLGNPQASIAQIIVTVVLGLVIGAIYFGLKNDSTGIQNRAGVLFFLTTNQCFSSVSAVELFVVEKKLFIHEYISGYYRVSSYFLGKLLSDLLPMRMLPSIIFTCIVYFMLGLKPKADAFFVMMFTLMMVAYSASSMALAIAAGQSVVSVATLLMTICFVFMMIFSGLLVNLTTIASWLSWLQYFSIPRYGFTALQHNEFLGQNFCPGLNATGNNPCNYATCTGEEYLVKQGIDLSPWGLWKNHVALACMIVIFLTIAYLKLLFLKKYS

CCc1cnc(C2=NC(C)(C(C)C)C(=O)N2)c(C(=O)O)c1 (stereo not given)
not listed: [15] | [16] | [17]
inactive: all other assays above

FC(F)C(F)(F)OCC(Cn1cncn1)c1ccc(Cl)cc1Cl (stereo not given)
inactive: [12]
active: [1] 47.5 µM | [2] 47 µM | [3] 11.7 µM | [4] 47 µM | [5] 26.1 µM | [6] 13.7 µM | [7] 48.5 µM | [8] 46.6 µM | [9] 49.2 µM | [10] 49.6 µM | [15] 18.2 µM | [11] 49.6 µM | [14] 2.47 µM

COc1cccc(C(=O)NN(C(=O)c2cc(C)cc(C)c2)C(C)(C)C)c1C
not listed: [9] | [17]
inactive: all other assays above

CCC(=NOC/C=C/Cl)C1=C(O)CC(C2CCOCC2)CC1=O (stereo not given)
inactive: all assays above

COP(=O)(OC)OC(Br)C(Cl)(Cl)Br (stereo not given)
not listed: [9] | [10] | [15] | [17]
inactive: all other assays above

CCCOc1nn(C(=O)NS(=O)(=O)c2ccccc2C(=O)OC)c(=O)n1C
inactive: [1] | [2] | [3] | [4] | [5] | [9] | [15] | [12] | [16]

CCCSP(=O)(OCC)SCCC
active: [14] 1.9 µM
not listed: [6] | [17]
inactive: all other assays above

C#CC(C)(C)NC(=O)c1cc(Cl)cc(Cl)c1
not listed: [1] | [2] | [6] | [8] | [11] | [17]
inactive: all other assays above

CCOC(=O)COc1cc(-c2nn(C)c(OC(F)F)c2Cl)c(F)cc1Cl
not listed: [2] | [5] | [15] | [16] | [17]
inactive: all other assays above
